Screens (PubChem)
C diff HTS: blocks growth of Clostridium difficile; Clostridium difficile clinical isolate growth, OD600, 24 h; stronger effect = lower value; growth activity, negative = inhibition, % at 16 µg/mL (by protocol); 0.25% of 86,000 active;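 active = mean growth activity at or below -80% and every replicate also at or below -80%; inconclusive = mean at or below -80% but some replicate above -80%; inactive = mean growth activity above -80%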
T cruzi growth-1: blocks T. cruzi growth in NIH3T3 culture | T. cruzi beta-gal in NIH3T3, GalScreen luminescence, 90 h | inhibition, % at 8.34 µM | 5.9% of 77,000 active;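 active = mean inhibition above about 93%, with at least 55% of replicates each passing it, limit read from the data, passing the limit was not always enough; inconclusive = only one of those two conditions holds; inactive = neither condition holds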
Pf Dd2 growth: inhibitors of Plasmodium falciparum Dd2 growth; P. falciparum Dd2 growth, SYBR Green, 72 h; stronger effect = lower value; activity change, % at 10 µM; 2.3% of 94,000 active; in the data active = activity change below about -80%; inconclusive = no clear call, values can overlap the other calls
T cruzi growth-2: Trypanosoma cruzi proliferation inhibition. shares compounds with T cruzi growth-1. T. cruzi beta-gal in NIH3T3, GalScreen luminescence, 90 h. inhibition, % at 8.35 µM. 72% of 5,600 active;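 active = mean replicate inhibition above about 95% and at least 55% of replicates individually reaching it, limit read from the data; inconclusive = only one of the two criteria is met; inactive = neither criterion is met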
T cruzi growth-3: blocks T. cruzi growth in NIH3T3 host cells; shares compounds with T cruzi growth-1; 21% of 5,600 active; inhibition, % at 2.09 µM; T. cruzi beta-gal in NIH3T3, GalScreen luminescence, 90 h;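 active = mean inhibition above about 95%, with at least 55% of replicates also reaching it, limit read from the data; inconclusive = meets just one of the two conditions; inactive = meets neither condition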
NIH3T3 tox: kills mouse NIH/3T3 fibroblasts; shares compounds with T cruzi growth-1; NIH/3T3 viability, CellTiter-Glo ATP luminescence, 90 h; 14% of 5,600 active; cytotoxicity (signal decrease), % at 8.35 µM; AID 651742;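 active = mean signal decrease across replicates above about 35% based on untreated-well scatter, with enough replicates individually passing, limit read from the data; inconclusive = no rule stated though some were filed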
NIH3T3 tox 2: cytotoxicity in mouse NIH/3T3 fibroblasts; shares compounds with T cruzi growth-1; NIH/3T3 viability, CellTiter-Glo ATP luminescence, 90 h; inhibition, % at 24.9 µM; 56% of 5,600 active; AID 651744;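 active = mean loss of cell viability signal at or above a set limit, and enough replicates individually reaching it; inconclusive = meets only the mean limit or only the replicate share; inactive = meets neither condition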
A number is an active result; – = inactive; ? = inconclusive; · = no result shown. Shown are actives, neighbours in structure and some others; about 6.7% of the full set was active somewhere.

SMILES	C diff HTS	T cruzi growth-1	Pf Dd2 growth	T cruzi growth-2	T cruzi growth-3	NIH3T3 tox	NIH3T3 tox 2
Cc1cccc(S(=O)(=O)N2C[C@@H](O)COC[C@H]3O[C@@H](CC(=O)Nc4ccc(-c5ccccc5)cc4)CC[C@@H]32)c1	–	112.6	–	100.3	–	–	78.4
CCC(=O)N[C@@H]1CC[C@H](CC(=O)NCc2ccccc2F)O[C@H]1CO	·	–	–	·	·	·	·
C[C@@H]1CN([C@H](C)CO)C(=O)c2cc(NC(=O)Nc3ccc(F)cc3)ccc2O[C@@H](C)CCCCO[C@H]1CN(C)C(=O)Nc1ccccc1	·	–	–	·	·	·	·
C[C@@H]1CN([C@@H](C)CO)S(=O)(=O)c2ccc(C#CCC3CCCC3)cc2O[C@@H]1CN(C)C(=O)CC1CC1	–	119.9	–	–	–	–	106.5
COc1ccc(CN(C)C[C@H]2OCCCC[C@H](C)Oc3ccc(NC(=O)Nc4ccc(C(F)(F)F)cc4)cc3C(=O)N([C@@H](C)CO)C[C@@H]2C)cc1	–	–	–	·	·	·	·
C[C@@H]1CN([C@@H](C)CO)C(=O)Cc2cc(NC(=O)Nc3cccc4ccccc34)ccc2O[C@@H]1CN(C)Cc1ccc(-c2ccccc2)cc1	–	103	–	108	–	–	?
CO[C@H]1CN(C)C(=O)c2cc(NC(=O)Nc3c(C)noc3C)ccc2OC[C@@H](C)NC[C@H]1C	·	–	–	·	·	·	·
N#Cc1ccc(-c2ccc(C3[C@@H]4CN(C(=O)c5ccc6c(c5)OCO6)C[C@H]3N4)cc2)cc1 (stereo not given in full)	–	·	–	·	·	·	·
CN1CCN(C(=O)C[C@H]2CC[C@@H]3[C@H](COC[C@@H](O)CN3C(=O)C3CCOCC3)O2)CC1	–	–	–	·	·	·	·
COc1ccc(NC(=O)N(C)C[C@H]2OCCCC[C@H](C)Oc3ccc(N(C)C)cc3C(=O)N([C@H](C)CO)C[C@@H]2C)cc1	–	99.7	–	–	–	–	–
C[C@H](CO)N1C[C@H](C)[C@H](CN(C)C(=O)NC2CCCCC2)OCc2cnnn2CCCC1=O	–	–	–	·	·	·	·
O=S(=O)(Cc1ccccc1)N1CCCCN2[C@H](CO)[C@@H](c3ccc(-c4ccccc4)cc3)[C@H]2C1	–	112	–	101	–	–	106
COCC(=O)N[C@@H]1CC[C@@H](CC(=O)N2CCCCC2)O[C@H]1CO	·	–	–	·	·	·	·
C[C@@H]1CN([C@H](C)CO)S(=O)(=O)c2ccc(C#CC3CC3)cc2O[C@H]1CN(C)CC1CCOCC1	–	?	–	101	–	50	91
COc1ccc(NC(=O)Nc2ccc3c(c2)C(=O)N([C@H](C)CO)C[C@H](C)[C@@H](CN(C)Cc2ccc(Cl)c(Cl)c2)OCCCC[C@@H](C)O3)cc1	–	122	–	113	100	–	–
C[C@H](O)C#Cc1ccc2c(c1)O[C@@H](CN(C)Cc1cccnc1)[C@H](C)CN([C@@H](C)CO)S2(=O)=O	–	–	–	·	·	·	·
C[C@H]1CN([C@@H](C)CO)C(=O)Cc2cc(NC(=O)Nc3cccc4ccccc34)ccc2O[C@@H]1CN(C)CC1CCCCC1	–	–	–	·	·	·	·
C[C@H]1CN([C@@H](C)CO)C(=O)c2cc(NC(=O)Cc3cn(C)c4ccccc34)ccc2O[C@@H]1CN(C)Cc1ccc(C(F)(F)F)cc1	–	–	–	·	·	·	·
O=S(=O)(c1ccc(F)cc1)N1CCCCN2[C@H](CO)[C@@H](c3ccc(-c4ccccc4)cc3)[C@@H]2C1	–	–	–	·	·	·	·
COc1ccc(C#Cc2ccc([C@H]3[C@H]4CN(C(=O)Nc5cccc(F)c5)CCCCN4[C@H]3CO)cc2)cc1	–	113	–	104	–	–	–
CNC(=O)C[C@H]1CC[C@H]2[C@@H](COc3ccc(NC(=O)CC(F)(F)F)cc3C(=O)N2C)O1	–	–	–	·	·	·	·
C[C@@H]1CN([C@H](C)CO)C(=O)c2cccc(NS(=O)(=O)c3ccc(F)cc3)c2O[C@@H]1CN(C)S(C)(=O)=O	–	–	–	·	·	·	·
